Shown are actives, neighbours in structure and some others; about 2.3% of the full set was active somewhere.
CHO-K1 Ca antag: M1 antagonist counterscreen hit in parental CHO-K1 cells; inhibition, % at 3 µM; ATP-induced calcium, Fluo-8 fluorescence; 360,000 compounds, 0.6% hits; AID 602250;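 active = inhibition above a per-plate cutoff, the plate's mean sample inhibition plus 3 SD, cut at about 24% in these data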
M1 PAM parental: M1 PAM counterscreen hit in parental CHO-K1 cells | ATP EC20, Fluo-8 calcium fluorescence; 0% at ATP EC20, 100% at ATP max | activation, % at 3 µM | 360,000 compounds, 0.02% hits;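 active = activation above the run cutoff, the mean activation of all test compounds plus 3 SD, cut at about 40% in these data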;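 note: peak over basal fluorescence ratio in a 140 s read after ATP addition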
M1 antag: human CHRM1 antagonism. P11229. CHO-K1 hM1, Fluo-8 calcium fluorescence, ACh EC80 antagonist. inhibition, % at 3 µM. 360,000 compounds, 1.3% hits. AID 588852;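 active = percent inhibition above its own plate's cutoff, namely the mean of that plate's compound wells plus 3 SD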;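 note: peak over basal fluorescence ratio during 140 s after agonist addition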
Target sequence (P11229 whole entry, looked up): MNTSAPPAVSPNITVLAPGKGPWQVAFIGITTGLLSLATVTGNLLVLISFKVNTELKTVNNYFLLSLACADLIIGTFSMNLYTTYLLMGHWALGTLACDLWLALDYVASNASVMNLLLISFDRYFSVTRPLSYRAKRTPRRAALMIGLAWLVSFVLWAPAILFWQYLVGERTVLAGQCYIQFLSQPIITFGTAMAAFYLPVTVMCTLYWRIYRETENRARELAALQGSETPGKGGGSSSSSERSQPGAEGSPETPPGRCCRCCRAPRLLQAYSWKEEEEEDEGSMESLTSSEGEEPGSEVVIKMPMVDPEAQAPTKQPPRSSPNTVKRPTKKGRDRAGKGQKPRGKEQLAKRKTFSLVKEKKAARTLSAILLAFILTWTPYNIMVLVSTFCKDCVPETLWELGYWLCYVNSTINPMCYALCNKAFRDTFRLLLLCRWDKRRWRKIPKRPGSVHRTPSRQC
M1 ag parental: nonselective activator or artifact in parental CHO-K1 cells. Fluo-8 calcium fluorescence; scaled to maximal ATP response, vehicle zero. activation, % at 3 µM. 360,000 compounds, 0.48% hits. AID 602248; in the data active = activation above about 15%;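 note: untransfected CHO-K1 host cells lacking M1 receptor as counterscreen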
M1 ag: agonists of human M1 muscarinic receptor; activation, % at 3 µM; P11229; AID 588814; 360,000 compounds, 0.33% hits; CHO-K1 hM1, Fluo-8 calcium fluorescence, agonist mode; 0% DMSO, 100% acetylcholine EC100;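 active = activation above the run's mean compound activation plus 3 SD, cut at about 16% in these data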;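 note: peak over basal fluorescence ratio within a 140 s kinetic read after compound addition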
M1 PAM: human CHRM1 positive allosteric modulation; CHO-K1 hM1, Fluo-8 calcium fluorescence, ACh EC20; 0% = ACh EC20, 100% = maximal ACh; activation, % at 3 µM; 360,000 compounds, 0.088% hits; in the data active = activation above about 19%, passing the limit was not always enough
Each line names hits and unclear results; the compound was inactive in the other large screens.

Cc1ccc(-c2nn(-c3ccccc3)cc2C(=O)Nc2cccc(S(=O)(=O)NC3=NCCC3)c2)cc1	CHO-K1 Ca antag 34.4
COc1ccc(-n2nc([N+](=O)[O-])c(=NC3CCN(Cc4ccccc4)CC3)n2O)cc1	M1 antag 25.4
Cc1ccc(S(=O)(=O)n2ccc3c2CCCC3=O)cc1	M1 antag 54
CC[C@]1(C(=O)OC)[C@H]2C(=O)N(C)C(=O)[C@H]2[C@H]2CN=C(SCc3ccc(C)cc3)N21	none
CCOC(=O)/C=C1\SCC(=O)N1CC(=O)NC12CC3CC(CC(C3)C1)C2	CHO-K1 Ca antag 24
CC(=O)N1c2ccc(S(=O)(=O)NCC3CCC(C(=O)N4CC(C)CC(C)C4)CC3)cc2CC1C (centres undefined)	none
O=[N+]([O-])c1cccc(COc2ccc(CN3CCOCC3)cc2)c1	M1 antag 49
COc1ccc(NC(=O)C2(C)CCN2C(=O)Cc2ccc(Cl)cc2Cl)cc1OC (centres undefined)	none
CN(C)c1cc[n+](CC(=O)c2ccc(-c3ccccc3)cc2)cc1	M1 antag 42
Cc1cc2nc3c(=O)n(CCc4ccccc4)c(=O)[nH]c3nc2cc1N	M1 ag parental 26.0
O=C(Nc1ccc(S(=O)(=O)N2CCCCC2)cc1)c1ccc(CN2CCc3ccccc3C2)cc1	CHO-K1 Ca antag 33
Cc1ccc(C)c(NC(=O)C(NCC(C)(C)N2CCOCC2)c2ccccc2)c1 (centres undefined)	M1 antag 92.3
O=C(Nc1cccc(NC(=O)c2ccc(F)cc2)c1)c1ccc(F)cc1	none
O=C(O)CCCCn1c(SCc2cc(=O)n3cc(Cl)ccc3n2)nc2ccsc2c1=O	none
CCOC(=O)C1CCCN(CC(=O)Nc2cc(C)cc(C)c2)C1 (centres undefined)	none
COCOc1ccc(/C=C/C(=O)c2c(O)cc(OCOC)cc2OCOC)cc1	none
CC(=O)Nc1ccc(-c2ccnc3c2CC(C(=O)Nc2cccc(OC(F)(F)F)c2)O3)cc1 (centres undefined)	none
CCc1[nH]nc(C(=O)NC2CCCN(Cc3ccccc3F)C2)c1C (centres undefined)	M1 antag 40.3
COc1ccc(OCCn2cc(/C(N)=N/O)c3ccccc32)cc1	none
Cc1cc(=O)c(C(=O)Nc2cccc(C(=O)NC3CC3)c2)nn1-c1ccccc1	none
O=C(/C=C/c1cccc(Cl)c1)NCc1ccccc1	M1 antag 41
Cc1ccc(NC(=O)CCCCCC2NC(=O)NC2C)cc1 (centres undefined)	none
O=C(NN1C(=O)C2C(c3ccccc3)C=CC(c3ccccc3)C2C1=O)c1ccccc1 (centres undefined)	M1 antag 46
Cc1cc(C)c(OCC(=O)OCC(=O)NCc2cccs2)c(C)c1	none
O=C(CNC(=O)c1ccc(Cl)cc1)NNc1c(F)c(F)cc(F)c1F	none
Brc1cccc(-c2cnc3n2CCCCC3)c1	M1 antag 48.3
CN1C[C@@H]2C(c3ccc(Cl)nc3)C3(c4ccc(C#N)cc4)CC2(C3)[C@H]1c1ccccc1 (some centres undefined)	M1 antag 55
Cc1cc(C)c(S(=O)(=O)NC2CCN(Cc3ccccc3)CC2)c(C)c1	none
COCCN(C(=O)Cc1cccs1)C(C(=O)NCc1ccc(OC)cc1)c1ccc(C)cc1 (centres undefined)	none
Oc1ccccc1N=Cc1c(O)ccc2oc3c(c12)CCCC3	M1 ag parental 16
CCOC(=O)C1(Cc2ccccc2)CCN(Cc2cn(CC(=O)OC)c3ccccc23)CC1	none
CN(C)CC/C=C1\c2cc(F)ccc2CSc2ccccc21	M1 antag 98.7
CC1CCN(C(=O)N2c3ccccc3Sc3ccccc32)CC1	none
CCCNC(=O)C1(C)CCN(C(=O)c2ccc3c(c2)CCO3)C1 (centres undefined)	M1 PAM 31
COc1ccc(CNc2nc(SCC(=O)NCc3ccco3)nc3ccccc23)cc1	M1 ag parental 16
CC(C)CCC(CCN1CCCC1)c1ccc2c(c1)OCO2 (centres undefined)	M1 antag 57.4
O=C(c1cc2ccccc2cc1O)N1CCCC1	M1 ag parental 19.4
CCOC(=O)Nc1ccc2c(c1)N(C(=O)N1CCN(C)CC1)c1ccccc1CC2	M1 antag 49
